Measured values: the supplement of paper PMC12067926

Assays:
Assay in all cases: relative growth (AUC of 72 h growth curve relative to DMSO control, dAUC) (ratio); higher = more growth (less inhibition), active = hit call of the paper
Details in all cases: 20 µM;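 active = growth AUC significantly below the DMSO wells by Dunnett test; inactive = the rest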
[1] = tested on: Aeromonas 1 (Aeromonas sp. AE235)
How it was run: (§1)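 Each chemical was tested at 20 µM (1% DMSO) in 96-well plates seeded with a 1:100 dilution of cultures grown to carrying capacity in Luria–Bertani medium. These were isolates from Icelandic stream sediments and Silwood Park soil, as well as whole sediment communities. A plate reader took A600 readings hourly over 72 h, and three biological replicates were averaged. Relative growth (dAUC) is the spline-integrated area under the growth curve relative to the mean of the DMSO controls.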

[2] = tested on: Aeromonas 2 (Aeromonas sobria)
How it was run: as §1

[3] = tested on: Aeromonas 3 (Aeromonas popoffii)
How it was run: as §1

[4] = tested on: Argrobacterium 1 (Agrobacterium sp.)
How it was run: as §1

[5] = tested on: Arthrobacter 1 (Arthrobacter humicola)
How it was run: as §1

[6] = tested on: Arthrobacter 2 (Arthrobacter humicola)
How it was run: as §1

[7] = tested on: Arthrobacter 3 (Arthrobacter sp.)
How it was run: as §1

[8] = tested on: Community 10
How it was run: as §1

[9] = tested on: Community 4
How it was run: as §1

[10] = tested on: Community 6
How it was run: as §1

[11] = tested on: Community 7
How it was run: as §1

[12] = tested on: Community 8
How it was run: as §1

[13] = tested on: Community 9
How it was run: as §1

[14] = tested on: Flavobacterium 1 (Flavobacterium glaciei)
How it was run: as §1

[15] = tested on: Flavobacterium 2 (Flavobacterium succinicans)
How it was run: as §1

[16] = tested on: Hymenobacter 1 (Hymenobacter glaciei)
How it was run: as §1

[17] = tested on: Microbacterium 1 (Microbacterium arborescens)
How it was run: as §1

[18] = tested on: Neobacillus 1 (Neobacillus soli)
How it was run: as §1

[19] = tested on: Oryzobacter 1 (Oryzobacter terrae)
How it was run: as §1

[20] = tested on: Paenibacillus 1 (Paenibacillus castaneae)
How it was run: as §1

Measured: relative growth

OC(Cc1ccccc1Cl)(Cn1nc[nH]c1=S)C1(Cl)CC1 (stereo not given)
inactive: [1] 0.97 | [2] 0.986 | [3] 1.03 | [4] 1.01 | [5] 0.952 | [6] 1.04 | [7] 1.07 | [8] 0.945 | [9] 1.01 | [10] 0.982 | [11] 0.968 | [12] 1.03 | [13] 1.02 | [14] 1.09 | [15] 1 | [16] 1.01 | [17] 0.958 | [18] 1.05 | [19] 0.894 | [20] 1.01

N#Cc1c(Cl)c(Cl)c(Cl)c(C#N)c1Cl
active: [5] 0.567 | [6] 0.136 | [7] 0.599 | [14] 0.681 | [15] 0.543 | [16] 0.352 | [19] 0.632 | [20] 0.0717
inactive: [1] 1.04 | [2] 0.898 | [3] 1.01 | [4] 0.958 | [8] 0.896 | [9] 1.08 | [10] 0.965 | [11] 0.891 | [12] 1.02 | [13] 0.784 | [17] 1.06 | [18] 0.966

CC[C@H](C)C1O[C@]2(C=C[C@@H]1C)C[C@@H]1C[C@@H](C/C=C(\C)[C@@H](O[C@H]3C[C@H](OC)[C@@H](O[C@H]4C[C@H](OC)[C@H](NC)[C@H](C)O4)[C@H](C)O3)[C@@H](C)/C=C/C=C3\CO[C@@H]4[C@H](O)C(C)=C[C@@H](C(=O)O1)[C@]34O)O2 (stereo not given in full)
active: [5] 0.108 | [6] 0.00328 | [7] 0.324 | [10] 0.509 | [13] 0.404 | [14] 0.0154 | [16] 0.356 | [19] 0.00218 | [20] 0.0061
inactive: [1] 1.08 | [2] 0.923 | [3] 0.979 | [4] 1.11 | [8] 0.9 | [9] 0.787 | [11] 0.976 | [12] 0.952 | [15] 0.832 | [17] 1.04 | [18] 0.894

COc1ncc(F)c2nc(S(=O)(=O)Nc3c(F)cccc3F)nn12
inactive: [1] 1.06 | [2] 1.02 | [3] 1.07 | [4] 0.953 | [5] 1.03 | [6] 1.11 | [7] 1.03 | [8] 1.04 | [9] 1.05 | [10] 1.05 | [11] 0.948 | [12] 1.04 | [13] 1.11 | [14] 1.03 | [15] 1.06 | [16] 1.06 | [17] 1.03 | [18] 1.04 | [19] 1 | [20] 1.06

Cc1nnc(-c2ccccc2)c(=O)n1N
inactive: [1] 0.991 | [2] 0.975 | [3] 0.993 | [4] 1.03 | [5] 0.986 | [6] 0.946 | [7] 1.04 | [8] 0.899 | [9] 0.882 | [10] 0.909 | [11] 1.12 | [12] 0.974 | [13] 0.918 | [14] 0.963 | [15] 0.956 | [16] 0.868 | [17] 1.01 | [18] 0.937 | [19] 1.12 | [20] 0.905

COCc1cnc(C2=NC(C)(C(C)C)C(=O)N2)c(C(=O)O)c1 (stereo not given)
inactive: [1] 0.932 | [2] 0.973 | [3] 1 | [4] 1 | [5] 0.954 | [6] 1.01 | [7] 0.931 | [8] 0.96 | [9] 0.84 | [10] 0.937 | [11] 1.14 | [12] 0.983 | [13] 0.959 | [14] 0.978 | [15] 1 | [16] 1.02 | [17] 1.02 | [18] 0.961 | [19] 1.05 | [20] 0.966

COP(=O)(OC)OC=C(Cl)Cl
inactive: [1] 0.937 | [2] 0.977 | [3] 0.972 | [4] 0.977 | [5] 0.856 | [6] 0.86 | [7] 0.916 | [8] 1.04 | [9] 0.961 | [10] 0.961 | [11] 1.09 | [12] 0.997 | [13] 0.964 | [14] 1.01 | [15] 0.965 | [16] 0.909 | [17] 0.975 | [18] 0.893 | [19] 0.94 | [20] 0.984

CC1(C)C(C(=O)OC(C#N)c2cccc(Oc3ccccc3)c2)C1(C)C (stereo not given)
inactive: [1] 0.986 | [2] 0.989 | [3] 1.08 | [4] 1.09 | [5] 1.1 | [6] 0.685 | [7] 0.704 | [8] 0.908 | [9] 1 | [10] 1.03 | [11] 1.09 | [12] 1.02 | [13] 1.05 | [14] 0.939 | [15] 0.946 | [16] 1.02 | [17] 1.03 | [18] 0.932 | [19] 1.14 | [20] 0.918

CC1COC(Cn2cncn2)(c2ccc(Oc3ccc(Cl)cc3)cc2Cl)O1 (stereo not given)
active: [6] 0.223 | [7] 0.348 | [14] 0.367
inactive: [1] 1.08 | [2] 1.03 | [3] 1.02 | [4] 1.04 | [5] 0.741 | [8] 0.896 | [9] 1.2 | [10] 1.06 | [11] 1.02 | [12] 1.01 | [13] 1.21 | [15] 0.988 | [16] 0.956 | [17] 0.936 | [18] 1.08 | [19] 1.16 | [20] 0.872

Cc1cc(C(C#N)c2ccc(Cl)cc2)c(Cl)cc1NC(=O)c1cc(I)cc(I)c1O (stereo not given)
active: [2] 0.788 | [5] 0.0129 | [6] 0.011 | [7] 0.0114 | [9] 0.631 | [10] 0.454 | [13] 0.394 | [14] 0.0126 | [15] 0.794 | [16] 0.00496 | [18] 0.729 | [19] 0.00516 | [20] 0.325
inactive: [1] 0.979 | [3] 0.96 | [4] 0.833 | [8] 0.677 | [11] 0.817 | [12] 0.725 | [17] 0.99

Oc1ccc(Cl)cc1Cc1cc(Cl)ccc1O
active: [1] 0.522 | [2] 0.00195 | [3] 0.275 | [5] 0.00578 | [6] 0.00499 | [7] 0.011 | [10] 0.496 | [12] 0.654 | [13] 0.327 | [14] 0.0108 | [15] 0.00242 | [16] 0.0173 | [18] 0.731 | [19] 0.00429 | [20] 0.00339
inactive: [4] 0.959 | [8] 0.642 | [9] 0.664 | [11] 0.862 | [17] 0.869

CC(C)(C)[C@@H](O)[C@H](Oc1ccc(Cl)cc1)n1cncn1
inactive: [1] 1.02 | [2] 1.04 | [3] 1.03 | [4] 1.03 | [5] 1.15 | [6] 1.1 | [7] 1.02 | [8] 1.07 | [9] 1.14 | [10] 1.12 | [11] 0.988 | [12] 1.02 | [13] 1.09 | [14] 1.01 | [15] 1.02 | [16] 1.05 | [17] 0.963 | [18] 1.04 | [19] 1.02 | [20] 1.12

ClC1C(Cl)C(Cl)C(Cl)C(Cl)C1Cl (stereo not given)
inactive: [1] 1.02 | [2] 0.964 | [3] 0.994 | [4] 1 | [5] 1.04 | [6] 0.837 | [7] 0.909 | [8] 0.844 | [9] 0.976 | [10] 0.931 | [11] 1.03 | [12] 0.993 | [13] 0.963 | [14] 0.862 | [15] 0.932 | [16] 0.999 | [17] 1.01 | [18] 0.941 | [19] 1.13 | [20] 0.961

CS(=O)(=O)c1ccc(C(=O)C2C(=O)CCCC2=O)c([N+](=O)[O-])c1
inactive: [1] 0.965 | [2] 1 | [3] 0.97 | [4] 0.959 | [5] 1 | [6] 1.07 | [7] 1.02 | [8] 1.02 | [9] 1.06 | [10] 1.04 | [11] 0.957 | [12] 1.06 | [13] 1.04 | [14] 1.07 | [15] 1.04 | [16] 1.07 | [17] 1.04 | [18] 1.04 | [19] 1.01 | [20] 1.03

CCCCOC(=O)[C@H](C)Oc1ccc(Oc2ccc(C#N)cc2F)cc1
inactive: [1] 1.04 | [2] 1.07 | [3] 1.05 | [4] 1.11 | [5] 1.11 | [6] 0.875 | [7] 0.882 | [8] 0.88 | [9] 1.03 | [10] 1.03 | [11] 1.07 | [12] 0.995 | [13] 1.06 | [14] 1.13 | [15] 0.955 | [16] 1.03 | [17] 1.04 | [18] 1.03 | [19] 1.06 | [20] 1.1

CN1COCN(Cc2cnc(Cl)s2)/C1=N\[N+](=O)[O-]
inactive: [1] 0.991 | [2] 0.983 | [3] 0.984 | [4] 1.04 | [5] 1.04 | [6] 1.02 | [7] 1.13 | [8] 0.777 | [9] 1.04 | [10] 0.963 | [11] 0.896 | [12] 1.02 | [13] 1.06 | [14] 1.02 | [15] 0.975 | [16] 0.998 | [17] 0.974 | [18] 1.01 | [19] 0.955 | [20] 0.945
